Measurements taken from PubChem BioAssay AID1159580 (chemical genetic matrix, 2015).
In all, about 5,500 compounds went through this assay and about 2,000 (36%) were called active. Not shown: some 18% with an inconclusive outcome. Rule as the data show it: active = normalized growth mostly below about 0.91 (no sharp cut-off); inconclusive = no clear call, values can overlap the other calls; inactive = mostly above about 0.92. This is one part of the list.

Test: chemical genetic growth profiling, strain panel (AID 1159580);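 also: tested at 20 µM; growth read once vehicle control cultures reached saturation at 30 °C; 1 = growth at the plate median or of vehicle wells; lower values mean less growth of the strain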
Settings: growth OD

Measured: normalized growth

CC12CCC3c4ccc(OCc5ccccc5)cc4CCC3C1C[C@@H](O)[C@@H]2O (stereo partly specified)
inactive: S. cerevisiae deletion strains, locus YBR021W, strain FUR4, active compounds read low 0.995
active: S. cerevisiae deletion strains, locus YBR229C, strain ROT2, active compounds read low 0.0599 | S. cerevisiae deletion strains, locus YCL029C, strain bik1, active compounds read low 0.0651 | S. cerevisiae deletion strains, locus YDL035C, strain GPR1, active compounds read low 0.1 | S. cerevisiae deletion strains, locus YDL074C, strain BRE1, active compounds read low 0.0834 | S. cerevisiae deletion strains, locus YDL101C, strain DUN1, active compounds read low 0.0689 | S. cerevisiae deletion strains, locus YDL134C, strain PPH21, active compounds read low 0.055 | S. cerevisiae deletion strains, locus YDL185W, strain tfp1, active compounds read low 0.058 | S. cerevisiae deletion strains, locus YDL192W, strain arf1, active compounds read low 0.0627 | S. cerevisiae deletion strains, locus YDR101C, strain arx1, active compounds read low 0.127 | S. cerevisiae deletion strains, locus YDR150W, strain NUM1, active compounds read low 0.355 | S. cerevisiae deletion strains, locus YDR162C, strain NBP2, active compounds read low 0.0538 | S. cerevisiae deletion strains, locus YDR318W, strain mcm21, active compounds read low 0.076 | S. cerevisiae deletion strains, locus YDR388W, active compounds read low 0.066 | S. cerevisiae deletion strains, locus YDR502C, strain sam2, active compounds read low 0.0938 | S. cerevisiae deletion strains, locus YEL061C, strain CIN8, active compounds read low 0.0518 | S. cerevisiae deletion strains, locus YER110C, active compounds read low 0.0937 | S. cerevisiae deletion strains, locus YER155C, strain BEM2, active compounds read low 0.0637 | S. cerevisiae deletion strains, locus YER167W, strain BCK2, active compounds read low 0.0557 | S. cerevisiae deletion strains, locus YGL078C, strain dbp3, active compounds read low 0.106 | S. cerevisiae deletion strains, locus YGL086W, strain mad1, active compounds read low 0.0655 | S. cerevisiae deletion strains, locus YGL248W, strain PDE1, active compounds read low 0.0599 | S. cerevisiae deletion strains, locus YGR135W, strain pre9, active compounds read low 0.265 | S. cerevisiae deletion strains, locus YGR252W, strain gcn5, active compounds read low 0.133 | S. cerevisiae deletion strains, locus YHR030C, strain SLT2, active compounds read low 0.0559 | S. cerevisiae deletion strains, locus YHR079C, strain IRE1 (second series), active compounds read low 0.0829 | S. cerevisiae deletion strains, locus YHR094C, strain hxt1, active compounds read low 0.0776 | S. cerevisiae deletion strains, locus YHR129C, strain ARP1, active compounds read low 0.0606 | S. cerevisiae deletion strains, locus YHR200W, strain rpn10, active compounds read low 0.0742 | S. cerevisiae deletion strains, locus YIL066C, strain RNR3, active compounds read low 0.0563 | S. cerevisiae deletion strains, locus YIL073C, strain SPO22, active compounds read low 0.112 | S. cerevisiae deletion strains, locus YIL125W, strain kgd1, active compounds read low 0.0668 | S. cerevisiae deletion strains, locus YIR030C, strain dcg1, active compounds read low 0.104 | S. cerevisiae deletion strains, locus YJL095W, strain BCK1, active compounds read low 0.062 | S. cerevisiae deletion strains, locus YJL134W, strain LCB3, active compounds read low 0.0681 | S. cerevisiae deletion strains, locus YJL168C, strain set2, active compounds read low 0.0842 | S. cerevisiae deletion strains, locus YJL187C, strain SWE1 (second series), active compounds read low 0.0613 | S. cerevisiae deletion strains, locus YJR043C, strain POL32, active compounds read low 0.0826 | S. cerevisiae deletion strains, locus YJR075W, strain HOC1, active compounds read low 0.0841 | S. cerevisiae deletion strains, locus YKL009W, strain mrt4, active compounds read low 0.0811 | S. cerevisiae deletion strains, locus YKL068W, active compounds read low 0.187 | S. cerevisiae deletion strains, locus YKL085W, strain MDH1 (second series), active compounds read low 0.068 | S. cerevisiae deletion strains, locus YKL085W, strain MDH1, active compounds read low 0.068 | S. cerevisiae deletion strains, locus YKL190W, strain CNB1, active compounds read low 0.0552 | S. cerevisiae deletion strains, locus YKR001C, strain vps1, active compounds read low 0.062 | S. cerevisiae deletion strains, locus YLR039C, strain RIC1, active compounds read low 0.0869 | S. cerevisiae deletion strains, locus YLR058C, strain SHM2, active compounds read low 0.0598 | S. cerevisiae deletion strains, locus YLR102C, strain apc9, active compounds read low 0.0693 | S. cerevisiae deletion strains, locus YLR262C, strain YPT6, active compounds read low 0.103 | S. cerevisiae deletion strains, locus YLR268W, strain sec22, active compounds read low 0.0915 | S. cerevisiae deletion strains, locus YLR330W, strain CHS5, active compounds read low 0.0559 | S. cerevisiae deletion strains, locus YLR342W, strain FKS1 (second series), active compounds read low 0.0702 | S. cerevisiae deletion strains, locus YLR371W, strain rom2, active compounds read low 0.0664 | S. cerevisiae deletion strains, locus YLR418C, strain cdc73, active compounds read low 0.101 | S. cerevisiae deletion strains, locus YML016C, strain PPZ1, active compounds read low 0.0511 | S. cerevisiae deletion strains, locus YML032C, strain rad52, active compounds read low 0.0688 | S. cerevisiae deletion strains, locus YML124C, strain tub3, active compounds read low 0.117 | S. cerevisiae deletion strains, locus YMR078C, strain ctf18, active compounds read low 0.0734 | S. cerevisiae deletion strains, locus YMR223W, strain ubp8, active compounds read low 0.0801 | S. cerevisiae deletion strains, locus YMR307W, strain GAS1, active compounds read low 0.114 | S. cerevisiae deletion strains, locus YNL067W, strain RPL9B, active compounds read low 0.093 | S. cerevisiae deletion strains, locus YNL128W, strain TEP1, active compounds read low 0.0726 | S. cerevisiae deletion strains, locus YNL153C, strain GIM3, active compounds read low 0.0573 | S. cerevisiae deletion strains, locus YNL233W, strain BNI4, active compounds read low 0.0603 | S. cerevisiae deletion strains, locus YNL250W, strain rad50, active compounds read low 0.0963 | S. cerevisiae deletion strains, locus YNL271C, strain bni1, active compounds read low 0.129 | S. cerevisiae deletion strains, locus YNL298W, strain CLA4, active compounds read low 0.0669 | S. cerevisiae deletion strains, locus YNL307C, strain MCK1, active compounds read low 0.0674 | S. cerevisiae deletion strains, locus YNR052C, strain pop2, active compounds read low 0.0752 | S. cerevisiae deletion strains, locus YOL006C, strain TOP1, active compounds read low 0.114 | S. cerevisiae deletion strains, locus YOL012C, strain htz1 0.149 | S. cerevisiae deletion strains, locus YOL147C, strain pex11, active compounds read low 0.0612 | S. cerevisiae deletion strains, locus YOR061W, strain CKA2, active compounds read low 0.0522 | S. cerevisiae deletion strains, locus YOR069W, strain VPS5, active compounds read low 0.0556 | S. cerevisiae deletion strains, locus YOR136W, strain idh2, active compounds read low 0.077 | S. cerevisiae deletion strains, locus YOR144C, strain elg1, active compounds read low 0.0719 | S. cerevisiae deletion strains, locus YOR184W, strain ser1, active compounds read low 0.0768 | S. cerevisiae deletion strains, locus YOR316C, strain cot1, active compounds read low 0.0738 | S. cerevisiae deletion strains, locus YPL055C, strain LGE1, active compounds read low 0.0696 | S. cerevisiae deletion strains, locus YPL241C, strain CIN2, active compounds read low 0.0593 | S. cerevisiae deletion strains, locus YPR119W, strain clb2, active compounds read low 0.0659 | S. cerevisiae deletion strains, locus YPR141C, strain kar3, active compounds read low 0.106 | S. cerevisiae deletion strains, locus YPR163C, strain tif3, active compounds read low 0.0746 | S. cerevisiae deletion strains, locus YPR167C, strain met16, active compounds read low 0.0654 | S. cerevisiae deletion strains, strain wtn01, active compounds read low 0.107 | S. cerevisiae strains, strain wild type, active compounds read low 0.0526
